From PubChem
SARS PLP yeast – blocks SARS-CoV papain-like protease in a yeast assay; S. cerevisiae expressing SARS-CoV PLpro, growth rescue; Potency, µM (series often up to 32.9 µM), hits mostly activators; 330,000 tested, 0.19% active; AID 485353; calls by dose curve; note: nearly all actives have a fitted effect of over 55% in size
Pf growth 48h – inhibits P. falciparum growth in the first generation, 48 h; AID 504832; Potency, µM (titrated, usually from 28.7 µM), usual class: inhibitors; 310,000 tested, 5.9% active; P. falciparum luciferase growth in erythrocytes, 48 h
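A one-generation exposure of luciferase-tagged malaria parasites in RPMI 1640/Albumax erythrocyte culture, 37 C and 5% CO2. Inhibition is inferred from decreased luminescence after adding detection reagent.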
AMA1 RON2 block – AMA1-RON2 (P. falciparum) interaction inhibition | AlphaScreen AMA1-biotinylated RON2 peptide binding | Potency, µM (top dose mostly 58.2 µM), most hits filed as inhibitors | 360,000 tested, 0.2% active | AID 720542; note: nearly all actives have a fitted effect of over 45% in size
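AMA1 (3D7) with his tag at 25 nM final met compounds first, then biotinylated RON2 peptide at 25 nM; detection used donor plus acceptor beads, 10 µg/mL apiece, read by AlphaScreen after 30 min at room temperature.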
Pf growth 96h – inhibits malaria parasite growth, 96 h. 320,000 tested, 6.9% active. Potency, µM (doses to about 28.7 µM), actives largely listed as inhibitors. AID 504834. P. falciparum luciferase reporter growth, 96 h
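Erythrocytes infected with luciferase-expressing P. falciparum were dispensed at 2% hematocrit and 0.05% parasitemia (final), then incubated with compounds 96 hours at 37 C in 5% CO2. Luminescence after detection reagent addition reported growth.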
A number is an active result; 0 = inactive; ? = inconclusive; - = not tested or not shown; ! = not confirmed by another sample. Only some compounds are listed: those with a hit (about 9.4% of all), similar ones and a draw of the others. Unless noted, calls come from the whole dose curve; as a rule, active = well fitted curve in the direction sought with a large enough effect; inconclusive = small, poorly fitted or top-dose-only effect, or another doubt; inactive = no such curve, though single readings can be large; an effect the other way counts as inactive or inconclusive.

SMILES	SARS PLP yeast	Pf growth 48h	AMA1 RON2 block	Pf growth 96h
C#CCOCCOCCOCCNc1nc(N2CCN(C(=O)CCCCCCCCCCNC(=O)[C@H](CCCCN)n3cc(C)nn3)CC2)nc(N2CCN(C(=O)CCCCCCCCCCNC(=O)[C@H](CCCN=C(N)N)n3cc(C[C@@H](C)CC)nn3)CC2)n1	0	1.9µM	?	1.5µM
NC(=O)CC[C@@H]1NC(=O)[C@H](Cc2ccccc2)NC(=O)[C@H](Cc2ccc(O)cc2)NC(=O)[C@@H](N)CSSC[C@@H](C(=O)N2CCC[C@H]2C(=O)N[C@@H](CCCN=C(N)N)C(=O)NCC(N)=O)NC(=O)[C@H](CC(N)=O)NC1=O	0	?	-	12µM!
CC1CC(C)CN(Cc2nc(N)nc(Nc3ccc4ccccc4c3)n2)C1 (stereo not given)	0	12µM	0	-
Cc1cc2oc(=O)sc2cc1NS(=O)(=O)c1cccc2cccnc12	0	0	0	?
CCN(Cc1ccc(OC)c(COC)c1)CC1CCCN(CCc2cccc(F)c2)C1 (stereo not given)	0	10.4µM	0	?
CN(C(=O)c1cccc(NC(=O)Cc2ccc(NC(=O)C3CCCN(C(=O)C4CC4)C3)cc2)c1)C1CCCC1 (stereo not given)	-	-	0	-
COCc1cc(C)nc(SCC(=O)Nc2cccc(C)c2C)c1C#N	0	?	0	?
COc1cccc(CN2CCC(C(=O)Nc3ccc(Oc4cccnc4)cc3)CC2)c1	0	?	0	0
O=C(c1ccc(Cl)c(S(=O)(=O)NCc2ccccc2)c1)N1CCN(c2ccccn2)CC1	0	?	0	4.7µM
CC(C)CNC(=O)CN(c1ccccc1)S(=O)(=O)c1ccccc1[N+](=O)[O-]	0	?	0	5.86µM
Cc1ccc(NC(=S)NCCSc2ccc(Cl)cc2)cc1	0	11.7µM	0	?
O=C(c1cccs1)N1CCN(c2nc3ccc([N+](=O)[O-])cc3s2)CC1	0	0	0	0
COC(=O)[C@@H](NCc1cccc(CN([C@H](C(=O)OC)C(C)C)S(C)(=O)=O)c1)C(C)C	0	?	0	14.7µM
NC(=S)N/N=C/c1ccc(-n2nncc2-c2ccc(Cl)cc2)cc1	10µM	0	0	?
CCOc1ccc(CNc2nnnn2C)cc1OC	0	?	0	0
Cc1cc(C)c(NC(=O)Cn2nnc(C(=O)Nc3ccc(F)cc3F)c2N)c(C)c1	0	0	0	2.6µM
OC(CC1CC12c1ccccc1-c1ncccc12)(c1ccccc1)c1ccccc1 (stereo not given)	0	-	0	0.83µM
Cc1ccc(-c2csc3ncnc(Cl)c23)cc1	0	1.47µM	0	2.62µM
Cc1cc(C2=NNC(=NC3CC3)SC2)c(C)n1Cc1ccco1	10µM	0	0	?
COc1cc(N/C(N)=N/c2nc(C)cc(C)n2)cc(OC)c1	0	?	0	10µM
CC(C)CCN(CCC(C)C)C/C(O)=C(\C#N)c1nc(-c2ccccc2)cs1	0	-	0	2.6µM
COC(=O)c1ccc(C)c(NC(=O)CN2C(=O)c3ccccc3S2(=O)=O)c1	0	0	0	-
c1ccc(CCc2ccccc2-c2nc(-c3cccnc3)no2)cc1	0	13µM	0	?
Oc1ccccc1C=NNC(=S)NN=Cc1ccccc1O	-	-	0	-
Cc1ccc(-n2nc3c(=O)n(CCCC(=O)NCCN4CCN(C)CC4)nc(C)c3c2C)cc1	0	?	0	11.7µM
SMILES	SARS PLP yeast	Pf growth 48h	AMA1 RON2 block	Pf growth 96h
Cc1cc(Nc2ccc(Cl)cc2)n2ncnc2n1	0	?	0	0
CCOC(=O)C1=NN(C(=O)COc2ccccc2)C(O)(c2ccc(Br)cc2)C1 (stereo not given)	0	0	0	2.9µM
COc1ccccc1NC(=O)c1cc(S(=O)(=O)NCc2ccccc2)ccc1F	0	?	0	5.2µM
Oc1ccc(NC(=S)N=Nc2c(O)[nH]c3ccccc23)cc1	0	0	0	0
Cc1ccsc1-c1nc(CSCC(=O)NCc2ccc3c(c2)OCO3)c(C)o1	0	-	0	0
O=C(Nc1ccccc1N1CCN(C(=O)c2ccc(Cl)cc2)CC1)c1ccc([N+](=O)[O-])o1	0	6.6µM	?	0
O=C(c1ccc([N+](=O)[O-])o1)N1CCN(c2nc3c(Cl)cccc3s2)CC1	0	1.3µM	0	1µM
CCN(CC)C(=O)CSc1nnc2nnc3cc(Cl)ccc3n12	0	4.65µM	0	7.38µM
CCc1cc2c(=O)n(Cc3ccco3)c(SCC(=O)N(C)C3CCS(=O)(=O)C3)nc2s1 (stereo not given)	0	0	0	?
Cc1cccc(NC(=O)c2ccc(N3CCCCC3)c([N+](=O)[O-])c2)n1	0	0	?	0
COc1cnc(-c2ccccn2)nc1Oc1cccc(C(F)(F)F)c1	0	2.3µM	-	1.7µM
Cc1cccc(CN2CCC(C(=O)Nc3ccc(Oc4cccnc4)cc3)CC2)c1	0	13.1µM	0	0
CC1CC(C)CN(Cc2nc(N)nc(Nc3ccccc3)n2)C1 (stereo not given)	0	?	0	10µM
Nc1nn(-c2ccccc2)nc1C(=O)OCc1ccccc1F	0	0	-	1µM
O=C(NCCCN1CCOCC1)C1CCC(=O)N1CCc1ccccc1 (stereo not given)	0	-	0	0
Cc1onc(-c2ccccc2Cl)c1-c1nc(-c2ccccn2)no1	0	0	0	0
CCOC(=O)c1c[nH]c2c(Cl)ccc(Cl)c2c1=O	0	0	0	0
Fc1cccc(C2NN=C(c3ccccc3)S2)c1 (stereo not given)	0	0	0	0
CC1C/C(=N/N2C(=O)CSC2=S)CC(C)(C)C1 (stereo not given)	0	0	0	13µM
CC1CCN(S(=O)(=O)c2cc(C(=O)N3CCN(c4ncccn4)CC3)ccc2Br)CC1	0	?	0	7.4µM
CC(C)(C)N(Cc1cc2ccccc2[nH]c1=O)C(=O)c1cccnc1	0	0	0	0
O=[N+]([O-])c1ccc(S(=O)(=O)N2CCN(c3ccnc4cc(Cl)ccc34)CC2)cc1	0	5.22µM	0	2.62µM
OC[C@@H]1CN(CCN2CCOCC2)C[C@H](n2cnc3c(NC4CCC4)ncnc32)O1	-	-	0	-
CCCCCCCNC(=O)C1(CC2CC(c3ccc(Cl)cc3)=NO2)CCN(C(=O)c2ccccc2)CC1 (stereo not given)	0	?	0	9.28µM
O=C(CCN1C(=O)c2ccccc2S1(=O)=O)Nc1ccc(C(=O)O)cc1	0	0	0	10µM
SMILES	SARS PLP yeast	Pf growth 48h	AMA1 RON2 block	Pf growth 96h
O=C(O)/C=C/C(=O)Nc1ccc(O)cc1	0	0	0	10µM
Cc1[nH]n(-c2ccccc2)c(=O)c1C(=O)Nc1ccccc1	0	0	0	0
Cc1cc(NCCCN2CCOCC2)n2nc(C)c(-c3ccccc3)c2n1	0	?	0	?
COc1cccc(NC(=O)C2CC2(c2cccc(OC)c2)c2cccc(OC)c2)c1 (stereo not given)	0	?	0	?
Cc1cc(C)cc(N2CC(c3nc4ccccc4n3C)CC2=O)c1 (stereo not given)	0	0	0	0
CCOC(=O)N=Nc1c(O)n(Cc2ccccc2)c2ccccc12	0	0	0	0
OCC[C@@H]1C[C@@H](O)[C@H](O)[C@@]2(CCCO2)O1	-	-	0	-
Cc1cc(C)cc(Nc2cc(C)nc3ncnn23)c1	-	-	0	-
CCN1CCN(CCCNC(=O)c2ccc(/C=C3/Sc4ccccc4N(Cc4ccccc4F)C3=O)cc2)CC1	0	?	0	?
Cc1cnnc2c1-c1no[n+]([O-])c1CC2	-	0	0	?
O=C(Nc1ccccc1N1CCCCC1)c1ccc([N+](=O)[O-])o1	0	10µM	?	8.3µM
